{"source": "the supplement of paper PMC9844399", "note": "Counter-ions that a name gives are not always drawn. Values without a mark were called inactive.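 Further: High-content confocal imaging of branched-DNA amplified FISH in 384-well plates, Hoechst-defined nuclei, score is well value minus plate DMSO median over DMSO robust SD, four wells per compound.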", "data": [{"system": "HeLa", "assay": "MALAT1 nuclear FISH intensity, robust Z-score vs DMSO; higher = more nuclear MALAT1 lncRNA, active = -3 or less", "conditions": "10 µM; 6 h", "values": [{"smiles": "NCCCCNS(=O)(=O)c1ccc2c(Cl)cccc2c1", "note": "[W-13 hydrochloride]", "MALAT1 nuclear FISH intensity": -0.548}, {"smiles": "CNS(=O)(=O)CCc1ccc2[nH]cc(C3CCN(C)CC3)c2c1", "MALAT1 nuclear FISH intensity": -0.52}, {"smiles": "COc1ccc2c(c1)c(CC(=O)O)c(C)n2C(=O)c1ccc(Cl)cc1", "note": "[Indomethacin]", "MALAT1 nuclear FISH intensity": -0.0795}, {"smiles": "Clc1ccc(C(Cn2ccnc2)OCc2csc3c(Cl)cccc23)c(Cl)c1", "note": "(stereo not drawn) [Sertaconazole]", "MALAT1 nuclear FISH intensity": 1.16}, {"smiles": "COc1ccc2[nH]c([S+]([O-])Cc3ncc(C)c(OC)c3C)nc2c1", "note": "(stereo not drawn) [Omeprazole]", "MALAT1 nuclear FISH intensity": 0.765}, {"smiles": "CN(C)c1nc(N(C)C)nc(N(C)C)n1", "note": "[Altretamine]", "MALAT1 nuclear FISH intensity": 0.0822}, {"smiles": "COc1ccc2cc1Oc1ccc(cc1)C[C@H]1c3cc(c(OC)cc3CCN1C)Oc1c(OC)c(OC)cc3c1[C@H](C2)N(C)CC3", "note": "[Tetrandine]", "MALAT1 nuclear FISH intensity": -0.0671}, {"smiles": "CCCCC[C@H](O)/C=C/[C@H]1C(=O)C[C@H](O)[C@@H]1C/C=C\\CCCC(=O)O", "note": "[Prostaglandin  D2]", "MALAT1 nuclear FISH intensity": 0.0927}, {"smiles": "Cc1cn([C@@H]2C[C@@H](O)[C@H](CO)O2)c(=O)[nH]c1=O", "note": "[Telbivudine]", "MALAT1 nuclear FISH intensity": -0.192}, {"smiles": "COCCCCCCCCCCCC(=O)O", "note": "[12-Methoxydodecanoic acid]", "MALAT1 nuclear FISH intensity": -0.53}, {"smiles": "Nc1cc(N2CCCCC2)nc(N)[n+]1[O-]", "note": "[Minoxidil]", "MALAT1 nuclear FISH intensity": -0.0516}, {"smiles": "CS(=O)(=O)c1ccc(C(=O)Nc2ccc(Cl)c(-c3ccccn3)c2)c(Cl)c1", "note": "[Vismodegib (GDC-0449)]", "MALAT1 nuclear FISH intensity": -0.859}, {"smiles": "C[C@]12CC[C@@H]3c4ccc(OS(=O)(=O)O)cc4CC[C@H]3[C@@H]1CCC2=O", "note": "[Estropipate]", "MALAT1 nuclear FISH intensity": 0.478}, {"smiles": "CCC(C)n1ncn(-c2ccc(N3CCN(c4ccc(OCC5COC(Cn6cncn6)(c6ccc(Cl)cc6Cl)O5)cc4)CC3)cc2)c1=O", "note": "(stereo not drawn) [Itraconazole]", "MALAT1 nuclear FISH intensity": -1.24}, {"smiles": "CC(=O)OCC(=O)[C@@]1(O)CC[C@H]2[C@@H]3CCC4=CC(=O)CC[C@]4(C)[C@@]3(F)[C@@H](O)C[C@@]21C", "note": "[Fludrocortisone Acetate]", "MALAT1 nuclear FISH intensity": 1.96}, {"smiles": "C=CC(N)CCC(=O)O", "note": "(stereo not drawn) [Vigabatrin]", "MALAT1 nuclear FISH intensity": -0.56}, {"smiles": "CCCCCC(O)C=CC1C(O)CC(O)C1CC=CCCCC(=O)O", "note": "(stereo not drawn) [8-epi-Prostaglandin F2a]", "MALAT1 nuclear FISH intensity": -0.0974}, {"smiles": "CNC(=O)c1cc(Oc2ccc(NC(=O)Nc3ccc(Cl)c(C(F)(F)F)c3)c(F)c2)ccn1", "note": "[Regorafenib (BAY 73-4506)]", "MALAT1 nuclear FISH intensity": -0.123}, {"smiles": "COc1cc2nc(N3CCN(C(=O)C4CCCO4)CC3)nc(N)c2cc1OC", "note": "(stereo not drawn)", "MALAT1 nuclear FISH intensity": -0.488}, {"smiles": "CC(=O)N[C@@H](CS)C(=O)O", "note": "[Acetylcysteine]", "MALAT1 nuclear FISH intensity": -1.06}, {"smiles": "O=c1cc(-c2cccc3c2Sc2ccccc2S3)oc(N2CCOCC2)c1", "MALAT1 nuclear FISH intensity": -0.163}, {"smiles": "CCCCC/C=C\\C/C=C\\C/C=C\\C/C=C\\CCCC(=O)O[C@@H](CO)COCCCCCCCCCCCCCCCC", "note": "[1-Hexadecyl-2-arachidonoyl-glycerol]", "MALAT1 nuclear FISH intensity": -0.812}, {"smiles": "Cc1ccccc1C(=O)Nc1ccc(C(=O)N2CCCC(O)c3cc(Cl)ccc32)c(C)c1", "note": "(stereo not drawn) [Tolvaptan]", "MALAT1 nuclear FISH intensity": 0.0389}, {"smiles": "C[C@]12CCC(=O)C=C1CC[C@@H]1[C@@H]2[C@@H](O)C[C@@]2(C)[C@H]1CC[C@]2(O)C(=O)CO", "note": "[Hydrocortisone]", "MALAT1 nuclear FISH intensity": 1.24}, {"smiles": "CCCCC/C=C\\C/C=C\\C/C=C\\C/C=C\\CCCC(=O)OC(CO)CO", "note": "[2-Arachidonoylglycerol]", "MALAT1 nuclear FISH intensity": -1.05}, {"smiles": "CCCCN1C[C@H](O)[C@@H](O)[C@H](O)[C@H]1CO", "MALAT1 nuclear FISH intensity": -0.337}, {"smiles": "CC(=O)O[C@H]1C(=O)[C@@]2(C)[C@H]([C@H](OC(=O)c3ccccc3)[C@]3(O)C[C@H](OC(=O)[C@H](O)[C@@H](NC(=O)c4ccccc4)c4ccccc4)C(C)=C1C3(C)C)[C@]1(OC(C)=O)CO[C@@H]1C[C@@H]2O", "note": "[Paclitaxel (Taxol)]", "MALAT1 nuclear FISH intensity": -0.583}, {"smiles": "CC(=O)O[C@H]1C(=O)[C@@]2(C)[C@H]([C@H](OC(=O)c3ccccc3)[C@]3(O)C[C@H](OC(=O)[C@H](O)[C@@H](NC(=O)c4ccccc4)c4ccccc4)C(C)=C1C3(C)C)[C@]1(OC(C)=O)CO[C@@H]1C[C@@H]2O", "note": "[Paclitaxel]", "MALAT1 nuclear FISH intensity": -0.75}]}]}
